The results in this text go back to PubChem BioAssay AID651660 (Broad Institute, 2012).

Structures are written as SMILES. About 15 (0.8%) of roughly 1,900 compounds were called active. The sample holds actives, similar compounds and a random draw of the others, so the mix is not that of the screen. A number with no mark means an inactive call.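 Rule for the calls: active = every replicate shows at least 50% inhibition; inconclusive = mean inhibition at least 50% but some replicate below; inactive = the rest.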

The target of the assay is DNA repair protein RAD52 homolog (Homo sapiens) (UniProt P43351). Briefly: inhibition of RAD52-mediated strand annealing – biochemical, FRET, single point, primary screen (AID 651660).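 Note: 0% = median of neutral control wells and 100% = median of positive control wells.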 The following applies: Recombinant RAD52 ssDNA annealing, FRET fluorescence, 30 min; at 18.7 µM; hits give high values.
Chain of DNA repair protein RAD52 homolog (Homo sapiens) (P43351 whole entry, looked up): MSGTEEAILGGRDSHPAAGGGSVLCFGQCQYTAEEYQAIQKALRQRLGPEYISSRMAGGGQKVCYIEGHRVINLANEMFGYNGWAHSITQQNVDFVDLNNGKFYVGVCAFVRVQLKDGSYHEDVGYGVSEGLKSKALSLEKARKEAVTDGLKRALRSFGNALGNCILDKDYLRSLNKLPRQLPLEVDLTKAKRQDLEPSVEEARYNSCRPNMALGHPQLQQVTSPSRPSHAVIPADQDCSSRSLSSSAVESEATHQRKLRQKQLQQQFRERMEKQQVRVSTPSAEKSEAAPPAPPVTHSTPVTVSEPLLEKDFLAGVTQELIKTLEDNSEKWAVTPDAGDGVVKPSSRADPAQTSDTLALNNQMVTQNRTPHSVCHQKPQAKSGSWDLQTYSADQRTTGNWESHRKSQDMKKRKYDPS
As for `COc1ccc(-c2noc(CCc3ccccc3)n2)cc1`, the inhibition – broadly, the change of the read-out against control, counted positive when it falls – was -6.01%.

For the molecule `COC(=O)c1cc(-c2c(C)oc3cc(OC)ccc3c2=O)c(C)o1`, the inhibition is 2.67%.

Take `CCOC(=O)c1ccc2[nH]c(C)c(CCC(C)=O)c(=O)c2c1`: the inhibition was 0.469%.

As to `CCOc1ccc(C(=O)NCC2(c3ccccc3)CCOCC2)cc1`, the inhibition is -5.73%.

On to `COc1ccc(C2C3=C(CC(C)(C)CC3=O)N(C)C3=C2C(=O)CC(C)(C)C3)cc1`, for which the inhibition is -13.9%.

Turning to `CCOc1ccc2oc(-c3ccccc3)c(C(=O)O)c2c1`, the inhibition is -1.63%.

As for `CC(=O)C1=C(O)C(=O)N(Cc2cccnc2)C1c1ccc(C(C)C)cc1` (configuration not stated), the inhibition was 0.222%.

In the case of `CCc1oc2ccccc2c1C(=O)c1cc(Br)c(O)c(Br)c1`, the inhibition was -13.4%.

For the molecule `Cc1ccc2nc(NC3=NC(CC(=O)O)C(=O)N3)nc(C)c2c1` (configuration not stated), the inhibition was 7.8%.

`CN(Cc1ccccc1)CC(O)COc1ccc(CNCc2cccnc2)cc1` (configuration not stated): the inhibition is 25.5%.

Regarding `O=[N+]([O-])c1cc(/C=N/n2cnnc2)ccc1N1CCCC1`, the inhibition is -0.23%.

On to `COc1cccc(=O)c2c(C)n(CC(=O)c3ccccc3)c(C)c12`, for which the inhibition is -138%.

With `N/C(=N\OC(=O)/C=C/c1ccccc1)c1ccc(Br)cc1`, the inhibition is -5.01%.

In the case of `CCC1CCc2c(sc(NC(=O)c3cccnc3)c2C(N)=O)C1` (configuration not stated), the inhibition is -5.46%.

As for `Cc1cccc(-n2c(Cc3ccccc3)n[nH]c2=S)c1`, the inhibition is -6.53%.

Regarding `COc1ccc2c(c1)[N+](C)(C)C(C)(C)C=C2C`, the inhibition is 2.05%.

Consider `CC(NC(=O)OCc1ccccc1)C(=O)N1CC(O)CC1C(=O)O` (configuration not stated), for which the inhibition was -5.77%.

`CC[C@H](CO)NCCN[C@H](CC)CO`: the inhibition was -5.2%.

For the molecule `Cc1c(NC(=O)c2cccs2)cccc1[N+](=O)[O-]`, the inhibition was 0.122%.

With `CC1=C/C(=N\N=C2\NC(=O)C(CC(=O)Nc3ccccc3F)S2)CC(C)(C)C1` (configuration not stated), the inhibition is -3.25%.

Consider `CN1C(=O)NC(c2ccc(O)cc2)C2=C1CN(c1cccc3ccccc13)C2=O` (configuration not stated), for which the inhibition is -2.34%.

As for `Cc1oc2cc(O)cc(O)c2c(=O)c1-c1ccc2c(c1)OCCCO2`, the inhibition is 3.6%.

For the molecule `COC(=O)c1ccc(=O)n(Cc2ccco2)c1`, the inhibition is -5.57%.

Regarding `COc1ccc(Br)cc1C(=O)Nc1ccc(C(=O)O)cc1`, the inhibition is -5.54%.

In the case of `COc1ccc(NC(=S)NCCc2c[nH]c3ccccc23)cc1`, the inhibition was 7.25%.

For the molecule `Nc1c2c(nc3ccccc13)CCCC2`, the inhibition was 18.1%.

Regarding `N=C1C(c2ccccc2)=C(O)CN1CCCO`, the inhibition is -1.52%.

Turning to `CCOC(=O)c1cc2c(nc1N)CC(C)(CC)OC2` (configuration not stated), the inhibition was -11.6%.

For the molecule `N/C(=N\OC(=O)c1ccc(Br)o1)c1ccccn1`, the inhibition was -4.88%.

For `CCN(Cc1ccncc1)Cc1nc(Cc2ccccc2Cl)no1`, the inhibition was -13.8%.

`OCCN1CCN(CCCN2c3ccccc3Sc3ccc(Cl)cc32)CC1`: the inhibition was 73.4% (active).

As to `CC(C)COCC1CC2(CC(C)(c3csc(N)n3)OC2=O)C(=O)O1` (configuration not stated), the inhibition is -11.3%.

Turning to `Cc1ccc2c(c1)C(O)(C1COC(C)(C)CC1=O)C(=O)N2C` (configuration not stated), the inhibition is -1%.

For the molecule `CCOc1ccc(NC2OC(C)C(O)C(O)C2O)c([N+](=O)[O-])c1` (configuration not stated), the inhibition was -2.79%.

Regarding `CC(CN1c2ccccc2Sc2ccccc21)N(C)C` (configuration not stated), the inhibition was 7.73%.

On to `CC(C)CC(NC(=O)c1cccc(Cl)c1)C(=O)O` (configuration not stated), for which the inhibition was -8.58%.

With `COc1ccc(C(CC(=O)N2CCOCC2)C(C)C)cc1` (configuration not stated), the inhibition was 4.92%.

On to `COc1ccccc1OS(=O)(=O)c1ccc(NC(C)=O)cc1`, for which the inhibition was 3.22%.

`COc1ccc(CCNc2ncnc3c2[nH]c2cc(OC)c(OC)cc23)cc1OC`: the inhibition is 68.2% (active).

As to `CCOc1ccc(C(=O)Nc2ccc(N3CCN(C(C)=O)CC3)cc2)cc1[N+](=O)[O-]`, the inhibition is -3.31%.

Regarding `CN1C(=O)C(O)(CC(=O)/C=C/C=C/c2ccccc2)c2ccccc21` (configuration not stated), the inhibition is -13.6%.

As to `O=C(OCCNC(=O)c1ccc2ccccc2n1)c1ccc(F)cc1`, the inhibition is 3.05%.

Turning to `CN(C)CCOC(c1ccccc1)c1ccccc1` (tested in a mixture with another compound), the inhibition is 0.693%.

Consider `CN(C)CCCN1c2ccccc2Sc2ccc(C(F)(F)F)cc21`, for which the inhibition is 29.1%.

`Cc1ccc(C2CC(=O)C(C=NCCN3CCN(C(=S)Nc4ccccc4)CC3)=C(O)C2)cc1` (configuration not stated): the inhibition was 4.06%.

Turning to `COc1cccc(CN2C(=O)N(C(C)C)C(N(O)C(=O)NC(C)C)C2(C)C)c1OC` (configuration not stated), the inhibition was 2.14%.

Consider `CCC(=O)Oc1ccc(C(=O)Nc2ccc([N+](=O)[O-])cc2)cc1`, for which the inhibition was 3.79%.

For the molecule `Nc1cccc2nc3ccccc3cc12`, the inhibition is 99.5% (active).

`COc1ccc(-c2noc(-c3ccccc3-c3ccccc3)n2)cc1`: the inhibition was 2.09%.

Regarding `CC(=O)c1cccc2c(O)c(C3=Nc4ccccc4C3=O)[nH]c12`, the inhibition is -6.23%.

As to `Cc1nc2cc3ccccc3cc2c(=O)[nH]1`, the inhibition is -5.13%.

On to `COc1ccc(CN(CCC(c2ccccc2)c2ccc(OC(C)C)cc2)C(=O)CCl)cc1OC` (configuration not stated), for which the inhibition was 28.8%.

For the molecule `CN(C)c1ccc(C(CN)c2c[nH]c3ccccc23)cc1` (configuration not stated), the inhibition was -2.21%.

In the case of `COc1ccc(C2NC(=O)c3ccccc3O2)c(OC)c1OC` (configuration not stated), the inhibition was -1.29%.

Take `CCN(Cc1cnn(C)c1)Cc1nc(C(c2ccccc2)c2ccccc2)no1`: the inhibition is 1.94%.

Take `CSCC[C@H](NC(=O)NC1CCCC1)C(=O)O`: the inhibition is -5.4%.

Take `COc1cccc2c(O)cc(=O)n(C)c12`: the inhibition was 6.83%.

As to `CCCCc1oc2ccccc2c1C(=O)c1cc(I)c(OCCN(CC)CC)c(I)c1`, the inhibition was 72.2% (active).

For `O=C(CN1C(=O)C2CCc3[nH]c4ccccc4c3C2C1=O)N1CCCC1` (configuration not stated), the inhibition is -14.6%.

Take `CC1(C)CC(=O)c2cn3c(nc2C1)nc1ccccc13`: the inhibition was -4.04%.

Regarding `Clc1ccc(CCNc2ncnc3nc[nH]c23)cc1`, the inhibition was 1.95%.

As to `O=C(O)CCCNc1ccc(S(=O)(=O)Nc2ccccc2C(=O)O)cc1C(=O)O`, the inhibition was -12.9%.

As to `C#CCN1C(=O)C(O)(c2c(C)[nH]c3ccccc23)c2ccccc21` (configuration not stated), the inhibition was -11.1%.

Turning to `O=c1oc2c(CN3CCN(CCO)CC3)c(O)ccc2cc1-c1ccccn1`, the inhibition was -38.1%.

As to `CC1(C)CC(NCc2ccccc2)CCO1` (configuration not stated), the inhibition is -6.22%.

Consider `O=C(c1ccc(O)cc1)c1ccc(O)cc1O`, for which the inhibition was -19.8%.

On to `CNCCCN1c2ccccc2CCc2ccccc21`, for which the inhibition was -18.4%.

Take `COC(=O)c1sccc1NC(=O)Nc1ccccc1F`: the inhibition was -4.3%.

As to `CC(=O)C1=C(NC(=O)c2ccc(C(F)(F)F)cc2)C[C@@H]2[C@H]1C2(C)C`, the inhibition is 4.2%.

As to `NC(=O)[C@@H]1[C@@H]2C(=O)N(c3ccc(F)cc3)C(=O)[C@@H]2[C@H]2C=Cc3ccccc3N21`, the inhibition is -124%.

In the case of `C=C(C)COc1ccc(-c2n[nH]c(C)c2-c2ccc(OC)cc2)c(O)c1`, the inhibition was 17.8%.

Take `O=C(Nc1nc2ccccc2s1)c1ccc(F)cc1`: the inhibition was 4.49%.

Turning to `COc1c2ccoc2nc2c(OC)cccc12`, the inhibition is 10.6%.

For the molecule `CCOC(=O)c1oc2cc(O)cc(C)c2c(=O)c1-c1cscn1`, the inhibition was 5.2%.

Turning to `COc1ccc(C(=O)C2CCCCC2=O)cc1` (configuration not stated), the inhibition is -11.5%.

As to `COc1ccc(S(=O)(=O)N2CCN(C(=O)COc3ccc4c(C)cc(=O)oc4c3)CC2)cc1`, the inhibition is -4%.

As for `CC1(C)CC(=O)C(C(=O)CCCCC(=O)C2C(=O)CC(C)(C)CC2=O)C(=O)C1`, the inhibition was -11.5%.

For `O=C(CNC(=O)OCc1ccccc1)NC1CCCCCC1`, the inhibition was 0.625%.

`O=C(CCC(=O)NCCO)NCCO`: the inhibition is 4.45%.

As for `Cc1ccc2c(ccc(=S)n2C)c1`, the inhibition is -5.88%.

For the molecule `COc1ccc2[nH]c(=O)c3c(c2c1)OC(C)(C)C=C3`, the inhibition is -5.72%.

Turning to `O=C(COc1ccccc1)Nc1ccc2c(c1)C(=O)N(CC1CCCO1)C2=O` (configuration not stated), the inhibition is -9.17%.

On to `Cc1ccc(C2CC(=O)C(C=NCCN3CCN(CC(=O)Nc4cc(C)cc(C)c4)CC3)=C(O)C2)cc1` (configuration not stated), for which the inhibition is -3.07%.

For `COc1ccc(/C=C(/C#N)c2cccnc2)cc1OC`, the inhibition is -8.25%.

As for `CC12CN3CC(C)(CN(C1)C3c1ccc(Br)cc1O)C2` (configuration not stated), the inhibition was -9.4%.

As for `CCOc1cc2oc(=O)c3c(c2cc1Cl)CCC3`, the inhibition was -1.74%.

For `CC(C)OC(=O)C1C2C=CC3(CN(CC4CCCO4)C(=O)C13)O2` (configuration not stated), the inhibition was -7.36%.

Consider `Cn1c2ccc(CC(=O)O)cc2c2cc(CC(=O)O)ccc21`, for which the inhibition was -173%.

With `COc1cc(CO)ccc1OCc1nnnn1-c1ccc(C)cc1`, the inhibition was 5.41%.

In the case of `CCOC(=O)c1cnc2ccccc2c1NCCO`, the inhibition was 10.9%.

In the case of `CC1(C)CC(=O)C2=C(C1)c1c(ccc3ccccc13)NC2c1ccco1` (configuration not stated), the inhibition is -27.1%.

As to `OCCOCCN1CCN(C(c2ccccc2)c2ccc(Cl)cc2)CC1` (configuration not stated), the inhibition is 7.68%.

In the case of `CC(C)CC(NC(=O)CNC(=O)C1O[C@@H]2OC(C)(C)O[C@@H]2[C@H]2OC(C)(C)O[C@@H]12)C(=O)O` (some centres not stated), the inhibition is -7%.

For the molecule `Nc1ncnc2c1ncn2C1OC(CO)C(O)C1O` (configuration not stated), the inhibition was -0.087%.

As for `CCC(=O)Oc1ccc(/C(CC)=C(\CC)c2ccc(OC(=O)CC)cc2)cc1`, the inhibition was -4.46%.

As for `Nc1ccc2[nH]ncc2c1`, the inhibition is 59.5% (active).

As to `COCCCNc1nc2c([nH]1)c(=O)[nH]c(=O)n2C`, the inhibition was -1.14%.

For `CC(=O)c1cn(C)c(=O)[nH]c1=O`, the inhibition is -3.65%.

On to `COc1cccc2c1C(=O)O/C2=C/c1ccc2c(c1)OCO2`, for which the inhibition is -3.05%.

Turning to `CC(=O)OCC#CCSc1nc2ccccc2n1C`, the inhibition is -0.59%.

Consider `COc1ccc2c(C=O)cn(C)c2c1`, for which the inhibition was -1.85%.

For the molecule `OCCN1CCN(CCCN2c3ccccc3Sc3ccc(C(F)(F)F)cc32)CC1`, the inhibition is 65.2% (active).
